# Screening data (PubChem)
# FMDV antiviral: blocks foot and mouth disease virus; 410,000 tested, 1.2% active; FMDV antiviral cell-based qHTS; Potency, µM (series often up to 57.9 µM), hits mostly inhibitors; calls by dose curve; tested in HEK293T cells; note: read-out not given here; nearly all actives have a fitted effect of over 45% in size
# VACV Venus inh: vaccinia inhibition (Venus reporter); Potency, µM (titrated, usually from 36.5 µM), actives largely listed as inhibitors; Vaccinia virus Venus reporter expression, fluorescence; 330,000 tested, 0.46% active; AID 720580; calls by dose curve; tested in A549 cells; note: nearly all actives have a fitted effect of over 30% in size
# HCV inhibitor: blocks hepatitis C virus; Huh7.5.1 HCVcc-Cre infection, luciferase reporter, 44 h; Potency, µM (top dose mostly 41.8 µM), most hits filed as inhibitors; 340,000 tested, 3.4% active; active = well fitted inhibition curve with a large enough effect; inconclusive = small, poorly fitted or top-dose-only effect, or another doubt; inactive = no such curve, though single readings can be large or run the other way
#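 Compounds are dispensed onto cells plated 4 h earlier at 1,000 per well, with HCVcc-Cre virus (about 0.5 moi) added next. Following 44 h of culture, luminescent signal is measured for 15 sec after 15 min with substrate at room temperature.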
# LASV entry inh: inhibitors of Lassa virus binding or cell entry; Lassa virus pseudotype entry inhibition, cell reporter; 300,000 tested, 1.2% active; Potency, µM (doses to about 37.9 µM), actives largely listed as inhibitors; calls by dose curve; tested in HEK293 cells; note: nearly all actives have a fitted effect of over 50% in size
# Vaccinia mCherry: vaccinia inhibition (mCherry reporter). Vaccinia virus mCherry reporter infection, fluorescence. Potency, µM (doses to about 36.5 µM), actives largely listed as inhibitors. 310,000 tested, 0.63% active; calls by dose curve; tested in A549 cells; note: nearly all actives have a fitted effect of over 35% in size
# Marburg entry inh: Marburg virus entry inhibition. AID 540276. Potency, µM (top dose mostly 37.8 µM), most hits filed as inhibitors. 300,000 tested, 1.8% active. Marburg virus pseudotyped entry inhibition, cell reporter; calls by dose curve; tested in HEK293 cells
# Numbers stand for hits; . = inactive; ? = inconclusive; / = not tested or not shown; ! = not confirmed by another sample. Shown are actives, neighbours in structure and some others; about 5.3% of the full set was active somewhere.
SMILES,FMDV antiviral,VACV Venus inh,HCV inhibitor,LASV entry inh,Vaccinia mCherry,Marburg entry inh
CC(C)c1nc(SCC(=O)N2CCCc3ccccc32)c2c(=O)n(C)c(=O)n(C)c2n1,?,?,10µM,/,?,.
COC(=O)c1c(NC(=O)COc2ccc(OC)cc2)sc2c1CCC(C)C2 (stereo not given),?,.,/,.,.,/
NC(=O)C1CCCN(Cc2ccc3c(c2)CN(Cc2ccccc2)CCO3)C1 (stereo not given),.,.,/,/,.,/
NCCS,.,.,0.56µM,.,.,11µM!
Cc1oc(-c2ccccc2NC(=O)C2CCC2)nc1CNC(=O)c1cccc(C(F)(F)F)c1,.,.,/,/,.,/
O=C(N/N=C/c1ccsc1)c1cc(-c2ccncc2)nc2ccccc12,?,.,.,?,?,?
CCn1c(-c2ccccc2F)nc2cc(NC(C)=O)cc(C(=O)N(C)Cc3c(C)nc4ccccn34)c21,.,.,/,/,.,/
O=C(COC(=O)C1CC1)NCCc1ccc(Cl)cc1,.,.,.,.,.,?
CN(C)c1ccc(CN(Cc2ccco2)C(=O)COc2ccc(F)cc2)cc1,.,.,/,5.6µM,.,?
COc1ccc(CNC(=O)c2cn(-c3cccc(OC)c3)c(=O)c3ccccc23)cc1,.,.,/,.,.,/
O=C1C=C(NCc2ccccc2)CCC1,.,.,.,.,.,?
COc1ccc(O)c(/C=N/NC(=O)c2cccc(N3CCCC3=O)c2)c1,.,.,?,?,2.5µM,?
NC(=S)N/N=C/c1ccc2cccc(OCc3ccccc3)c2n1,.,?,11µM,?,?,?
Cc1ccc(NC(=O)CSc2ncnc3ccccc23)cc1S(=O)(=O)N1CCCCCC1,8.9µM,?,?,.,?,?
FC(F)(F)c1ccc(N2CCN(c3cc(-c4ccccc4)nc4ncnn34)CC2)nc1,/,.,8.9µM,?,.,?
CC(C)n1ncc2c(C(=O)O)cc(C3CC3)nc21,.,/,.,/,/,/
COc1cccc(CNC(=O)c2c(OC)cc(=O)n3c2CCN(C(=O)C2CC24CCCCC4)CC3)c1 (stereo not given),.,.,/,/,.,/
O=C(NCCc1nnc2n1CCN(Cc1c(F)cccc1F)CC2)c1ccco1,.,.,/,/,.,/
COc1cc(CNS(=O)(=O)c2ccc3c(c2)CC(C)N3C(=O)C2CCC2)cc(OC)c1OC (stereo not given),?,/,10µM,/,/,/
CC1(C)SC(=S)N(/N=C/c2ccc(O)cc2)C1N(O)C(=O)Nc1ccc([N+](=O)[O-])cc1 (stereo not given),.,?,?,?,/,?
Cc1oc(-c2ccccc2NC(=O)C2CCC2)nc1CNC(=O)c1ccc2ccccc2c1,.,.,/,/,.,/
Cc1cc(C)cc(C(=O)Nc2c3c(nn2-c2ccccc2C)CS(=O)(=O)C3)c1,.,.,/,.,.,/
COc1cc(/C=C/C(=O)c2ccc(C)c([N+](=O)[O-])c2)cc(OC)c1O,14µM,.,?,.,?,?
O=c1c(S(=O)(=O)c2ccccc2)cn(Cc2ccc(F)cc2)c2cc(N3CCCC3)c(F)cc12,.,.,/,.,.,/
Cc1ccccc1C(=O)Oc1cccc(Nc2ncnc3ccccc23)c1,16µM,?,?,10µM,?,11µM
SMILES,FMDV antiviral,VACV Venus inh,HCV inhibitor,LASV entry inh,Vaccinia mCherry,Marburg entry inh
COCCn1c(-c2ccccc2)csc1=Nc1cccnc1,?,.,8.9µM,.,.,?
O=C(CN1C(=O)COc2ccc(S(=O)(=O)Nc3ccccc3)cc21)Nc1cccc(Cl)c1,.,.,/,.,.,/
Cn1cnc(C(=O)NCc2ccc(CNC(=O)OC(C)(C)C)cc2)c1C(=O)NCc1ccc(CNC(=O)OC(C)(C)C)cc1,15.8µM,?,?,/,?,/
Cc1cc(C)n(-c2nc3ccccc3c(=O)n2OCC#N)n1,.,?,?,?,2.51µM,7.94µM
Cc1ccsc1/C=N/NC(=O)c1cc(-c2ccncc2)nc2ccccc12,.,?,?,?,?,0.58µM
Cc1ccc(S(=O)(=O)c2nnn3c2nc(N2CCOCC2)c2ccccc23)cc1C,.,.,10µM,.,.,.
c1ccc(-c2csc(=Nc3cccnc3)n2CC2CCCO2)cc1 (stereo not given),.,.,.,.,.,?
O=[N+]([O-])c1ccc(NN=Cc2ccccc2O)nc1,.,?,?,?,?,?
CN(C)CCn1cnc2c(c1=N)C(c1ccccc1)c1ccc3ccccc3c1O2 (stereo not given),.,/,13µM,/,/,/
COc1ccc(C(NC(C)=O)c2ccc3cccnc3c2O)cc1OC (stereo not given),/,?,/,/,7.9µM,/
CCOC(=O)N1CCN(C(=O)c2cc(COc3cccc(C(C)=O)c3)on2)CC1,.,.,.,.,.,.
Cc1ccc(NC(=O)N(Cc2ccc3c(c2)OCO3)C2CCN(Cc3ccccc3)CC2)cc1C,.,.,/,?,.,/
C[C@]12CC[C@H](O)C[C@H]1CCC1C2CC[C@]2(C)[C@@H](c3ccc(=O)oc3)C[C@H]3O[C@]132 (stereo not given in full),/,1.1µM,/,/,1.3µM,/
CC1CCCN(C(=O)COC(=O)c2cc([N+](=O)[O-])ccc2N2CCOCC2)C1 (stereo not given),.,.,31.6µM,.,.,.
O=C(CSc1nnc(CNc2ccc(F)cc2)o1)N1c2ccccc2Sc2ccccc21,?,/,10µM,?,/,?
Cc1ccc(NC(C)C(=O)N/N=C/c2ccc([N+](=O)[O-])s2)cc1 (stereo not given),.,?,?,?,?,?
O=C(c1ccc(Cn2cc(Cl)c([N+](=O)[O-])n2)cc1)N1CCN(Cc2ccccc2)CC1,?,/,11µM,/,/,/
CCC(=O)Nc1cc(C(=O)O)ccc1Sc1ccc(Cl)cc1,.,.,.,.,.,?
O=C(c1cccs1)N1C[C@H](O)[C@H](n2cc(C3CC3)nn2)C[C@@H]1c1ccc(Cl)cc1,/,/,/,.,/,/
Cc1cccc(Nc2nnc(-c3ccc(N4CCOCC4)c([N+](=O)[O-])c3)c3ccccc23)c1,.,.,14.1µM,10µM,.,2.24µM
O=C(C1CCN(S(=O)(=O)c2cccc3cccnc23)CC1)N1CCN(c2ccc(Cl)cc2)CC1,.,.,11µM,/,.,.
CC(C)(C)[S+](=O)([O-])/C(C#N)=C/NC1=NCCCC1,/,/,/,/,/,.
NC(=O)CN1CCN(CCN2C(=O)c3cccc4cccc(c34)C2=O)CC1,.,/,.,/,/,/
COc1ccccc1NC(=O)c1cnc(SCC(=O)NCC2CCCO2)n(C)c1=O (stereo not given),25µM,.,.,?,.,?
NC(=O)c1sc2nc3c(c(-c4ccco4)c2c1N)CCCC3,?,/,.,/,/,/
COC(=O)c1ccccc1-c1ccc(/C=N/Nc2nc(N3CCCC3)nc(N3CCCC3)n2)o1,22µM,.,11µM,?,.,?
CCc1nn(-c2cc(Cl)ccc2OC)c2c1C(=O)CCC2,.,?,14µM,?,?,?
COc1ccc(Oc2nc(-c3ccccn3)nc3ccccc23)cc1,.,?,13µM,?,4.5µM,?
COc1cc(CNc2ccc(S(N)(=O)=O)cc2)ccc1OCc1ccccc1F,.,/,11.2µM,/,/,/
N#CC(C#N)=C1NC2(CCCCC2)Cc2ccccc21,.,/,.,/,/,/
